Where “and” joins values, the source holds several entries; their conditions need not be identical. Identical values can stand only once. Inconclusive results are not listed. A structure can be active in one record and inactive in another. Calls of active or inactive are those of the source. Unless noted, calls follow the shape of the dose curve; as a rule, active = well fitted curve in the direction sought with a large enough effect in the repeat runs; inconclusive = weak or mixed curves; inactive = no such curve, though single readings can be large; an effect the other way counts as inactive or inconclusive.

The record followed here is PubChem BioAssay (Tox21).

Experiment [1] can be described thus: qHTS assay to identify small molecule antagonists of the androgen receptor (AR) signaling pathway using the MDA cell line in the presence of 0.5 nM R1881 - cell viability counter screen (AID 1259242). Also: nearly all actives have a fitted effect of over 45% in size. An outline of the steps: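 Cytotoxicity toward MDA-kb2 cells is measured by CellTiter-Fluor live-cell protease fluorescence after 16 hr compound exposure at 37C in the presence of 0.5 nM R1881 stimulator.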
A general note: In qHTS, concentration-response curves come from the screen itself.

Experiment [2] deals with Estrogen receptor (Homo sapiens) (UniProt P03372). In words: qHTS assay to identify small molecule antagonists of the estrogen receptor alpha (ER-alpha) signaling pathway using the BG1 cell line in the presence of 0.1 nM 17-beta-estradiol (AID 1259244). Also: nearly all actives have a fitted effect of over 50% in size. Put shortly:
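After 5 days in hormone-depleted medium (charcoal-stripped serum, no phenol red), VM7Luc4E2 cells were seeded, incubated 24 h, then co-treated with compound and 0.1 nM (final) estradiol for 22 h before luminescence detection.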

Experiment [3] in a line: qHTS assay to identify small molecule HDAC inhibitors (AID 1259364). Also: nearly all actives have a fitted effect of over 45% in size. Also: potency is read from the fitted curve at half-maximal effect. Put shortly: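 Homogeneous cell-based luminescent assay of endogenous class I/II HDAC activity; HCT-116 cells, 2 h compound exposure, 30 min HDAC-Glo development at RT.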
Experiment [4] can be described thus: qHTS assay to identify small molecule HDAC inhibitors - cell viability counter screen (AID 1259365). Also: series mostly up to about 92 µM; nearly all actives have a fitted effect of over 50% in size. An outline of the steps:
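After overnight seeding at 1,500 cells per well, wild-type HCT-116 cultures took up compounds in DMSO for 2hr at 37 C. Viable cell content came from luminescence with CellTiter-Glo.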

Experiment [5] is described as follows: qHTS assay to identify small molecule agonists of the sonic hedgehog signaling (Shh) pathway - cell viability counter screen (AID 1259366). Also: nearly all actives have a fitted effect of over 50% in size. Put shortly:
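Same-well cytotoxicity read. Gli1-Luc reporter 3T3 cells; compounds 24hr, 37C/5% CO2; CellTiter-Fluor fluorescence.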

Experiment [6] can be described thus: qHTS assay to identify small molecule antagonists of the sonic hedgehog signaling (Shh) pathway - cell viability counter screen (AID 1259367). Also: nearly all actives have a fitted effect of over 55% in size. Put shortly:
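Seed 3T3 Gli1-Luc cells at 2,000 per well; incubate 4 hr; add compound in DMSO, then conditioned medium; incubate at 37C with 5% CO2; add CellTiter-Fluor after 23 hr; read fluorescence 1 hr later.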

Experiment [7] is described as follows: qHTS assay to identify small molecule agonists of the sonic hedgehog signaling (Shh) pathway (AID 1259368; calls by dose curve;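 also: NIH/3T3-derived 3T3Gli1-Luc cells carrying a stable Gli1-driven firefly luciferase reporter; series mostly up to about 92 µM; nearly all actives have a fitted effect of over 15% in size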). An outline of the steps:
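Steps: seed 3T3 Gli1-Luc cells, incubate 4 hr at 37 C, pin-transfer compounds in DMSO alongside a positive control, incubate 24 hr, add luciferase detection reagent, wait 30 min at room temperature, read luminescence.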

A short description of experiment [8]: qHTS assay to identify small molecule antagonists of the sonic hedgehog signaling (Shh) pathway (AID 1259369; calls by dose curve; also: nearly all actives have a fitted effect of over 45% in size). An outline of the steps: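 Inhibition of Shh signalling is measured as reduced Gli1-response-element firefly luciferase output in an NIH/3T3-derived stable reporter clone stimulated with conditioned medium for 24hr.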
The nature of experiment [9]: qHTS assay to identify small molecule agonists of the androgen receptor (AR) signaling pathway in the presence of an antagonist - cell viability counter screen (AID 1259379).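 Also: MDA-kb2 human breast cancer cells carrying an MMTV luciferase reporter; series mostly up to about 92 µM; nearly all actives have a fitted effect of over 25% in size.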 An outline of the steps: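 Fluorescence from CellTiter-Fluor, added after 15 hr and read 1 hr later, gave cell viability. Cells were MDA-kb2 exposed to compounds (15 concentrations) in the presence of 3.0uM nilutamide at 37C, 0% CO2.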

The nature of experiment [10]: qHTS assay to identify small molecule agonists of the estrogen receptor beta (ER-beta) signaling pathway - cell viability counter screen (AID 1259380). Also: nearly all actives have a fitted effect of over 30% in size. Put shortly:
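Same-well viability counter screen. Cells: ER-beta-UAS-bla HEK293T, plated 6 hr before compound, in 2% charcoal-stripped FBS. Compound exposure 16 hr, 37C; viability by CellTiter-Glo luminescence after 30 min at room temperature.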

Experiment [11] can be described thus: qHTS assay to identify small molecule antagonists of the estrogen receptor beta (ER-beta) signaling pathway - cell viability counter screen (AID 1259382). Also: series mostly up to about 92 µM; nearly all actives have a fitted effect of over 55% in size. An outline of the steps: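 Following a 6 hr plating period, HEK293T cells carrying a UAS-driven beta-lactamase reporter under ER-beta control received compounds and 1nM E2 (final). After 16 hr at 37C and 2 hr substrate loading, CellTiter-Glo luminescence indicated viability.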

Experiment [12] concerns the target Estrogen receptor (Homo sapiens) (UniProt P03372). In words: qHTS assay to identify small molecule agonists of the estrogen receptor alpha (ER-alpha) signaling pathway in the presence of an antagonist (AID 1259383; calls by dose curve; also: top concentration of the series differs between compounds; nearly all actives have a fitted effect of over 15% in size). Put shortly: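 Cells are hormone-deprived for 5 days (charcoal-stripped FBS, no phenol red), plated for 24hr, spiked with 10.0nM ICI-182,780, then dosed at 15 concentrations. After 22hr at 37C, ONE-Glo luminescence reports ERE-luciferase activity.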

For experiment [13], the target named is Thyrotropin receptor (Homo sapiens) (UniProt P16473). As to the kind of experiment: qHTS assay to identify small molecule antagonists of the thyroid stimulating hormone receptor (TSHR) signaling pathway (AID 1259385; calls by dose curve; also: nearly all actives have a fitted effect of over 20% in size). Put shortly: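 TSHR-HEK293 cells (800/well) plated 18 h, then compounds with Ro20-1724 and TSH at 1.5 ng/mL final, 30 min at room temperature. cAMP quantified by HTRF (cAMP-d2/anti-cAMP-cryptate, 1 h); 15 concentrations in triplicate.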
Chain of Thyrotropin receptor (Homo sapiens) (P16473 whole entry, looked up): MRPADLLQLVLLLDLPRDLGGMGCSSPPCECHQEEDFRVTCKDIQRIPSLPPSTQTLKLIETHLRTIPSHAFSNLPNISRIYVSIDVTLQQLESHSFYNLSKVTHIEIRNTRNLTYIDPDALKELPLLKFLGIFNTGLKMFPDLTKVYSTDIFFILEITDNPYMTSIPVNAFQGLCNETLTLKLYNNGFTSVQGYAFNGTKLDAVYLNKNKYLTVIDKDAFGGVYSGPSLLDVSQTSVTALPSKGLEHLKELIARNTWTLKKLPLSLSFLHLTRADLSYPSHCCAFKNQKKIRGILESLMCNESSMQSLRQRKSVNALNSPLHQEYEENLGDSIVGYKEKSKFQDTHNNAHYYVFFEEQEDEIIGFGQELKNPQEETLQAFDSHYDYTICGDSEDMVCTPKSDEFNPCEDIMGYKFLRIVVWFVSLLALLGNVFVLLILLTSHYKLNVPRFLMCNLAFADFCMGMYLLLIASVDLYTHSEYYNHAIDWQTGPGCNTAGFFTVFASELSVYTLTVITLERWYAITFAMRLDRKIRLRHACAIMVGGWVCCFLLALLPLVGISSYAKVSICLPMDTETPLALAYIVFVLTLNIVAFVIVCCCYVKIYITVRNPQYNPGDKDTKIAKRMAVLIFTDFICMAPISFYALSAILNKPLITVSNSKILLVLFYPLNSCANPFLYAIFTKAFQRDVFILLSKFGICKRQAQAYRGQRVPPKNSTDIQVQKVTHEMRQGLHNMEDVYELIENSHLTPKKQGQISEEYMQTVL

Experiment [14] can be described thus: qHTS assay to identify small molecule agonists of the estrogen receptor alpha (ER-alpha) signaling pathway in the presence of an antagonist - cell viability counter screen (AID 1259386).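 Also: series mostly up to about 92 µM; cells exposed to compounds for 22 h at 37 °C before the viability read; nearly all actives have a fitted effect of over 30% in size.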 An outline of the steps:
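Cells are starved of estrogens for 5 days in charcoal-stripped serum, seeded for 24hr and co-treated with ICI-182,780 (10.0nM final) and test compounds. After 22hr at 37C, viability is read as CellTiter-Fluor fluorescence.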

The target of experiment [15] is Estrogen receptor beta (Homo sapiens) (UniProt Q92731). As to the kind of experiment: qHTS assay to identify small molecule agonists of the estrogen receptor beta (ER-beta) signaling pathway (AID 1259377; active = well fitted activation curve with a large enough effect in the signal ratio in the repeat runs, not every such curve was filed as active; the % refers to the signal ratio; also: potency is read from the fitted curve at half-maximal effect). An outline of the steps:
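Read-out: beta-lactamase FRET fluorescence. Cell line: ER-beta-UAS-bla HEK293T in 2% charcoal-stripped FBS. Exposure: 16 hr at 37C. Substrate step: 2 h at room temperature.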

For experiment [16] the target is unchanged. In words: qHTS assay to identify small molecule antagonists of the estrogen receptor beta (ER-beta) signaling pathway (AID 1259378; active = well fitted inhibition curve with a large enough effect in the signal ratio in the repeat runs, not every such curve was filed as active; the % refers to the signal ratio). An outline of the steps: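 ER-beta-UAS-bla HEK293T cells in 2% charcoal-stripped FBS medium treated with compound plus 1nM final 17-beta-estradiol for 16 hr at 37C. Beta-lactamase reporter read by FRET substrate fluorescence after 2 hours at room temperature.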

Experiment [17] in a line: qHTS assay to identify small molecule agonists or antagonists of the thyroid stimulating hormone receptor (TSHR) signaling pathway - wild type cell line counter screen (AID 1259384; calls by dose curve). Put shortly:
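Wild-type Hek293 cells, 800/well, 18 h at 37C, then compound with Ro20-1724 for 30 min RT. cAMP by HTRF (cAMP-d2/anti-cAMP cryptate), 1 h RT, fluorescence read. 15 concentrations, triplicates.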

Chain of Estrogen receptor beta (Homo sapiens) (Q92731 whole entry, looked up): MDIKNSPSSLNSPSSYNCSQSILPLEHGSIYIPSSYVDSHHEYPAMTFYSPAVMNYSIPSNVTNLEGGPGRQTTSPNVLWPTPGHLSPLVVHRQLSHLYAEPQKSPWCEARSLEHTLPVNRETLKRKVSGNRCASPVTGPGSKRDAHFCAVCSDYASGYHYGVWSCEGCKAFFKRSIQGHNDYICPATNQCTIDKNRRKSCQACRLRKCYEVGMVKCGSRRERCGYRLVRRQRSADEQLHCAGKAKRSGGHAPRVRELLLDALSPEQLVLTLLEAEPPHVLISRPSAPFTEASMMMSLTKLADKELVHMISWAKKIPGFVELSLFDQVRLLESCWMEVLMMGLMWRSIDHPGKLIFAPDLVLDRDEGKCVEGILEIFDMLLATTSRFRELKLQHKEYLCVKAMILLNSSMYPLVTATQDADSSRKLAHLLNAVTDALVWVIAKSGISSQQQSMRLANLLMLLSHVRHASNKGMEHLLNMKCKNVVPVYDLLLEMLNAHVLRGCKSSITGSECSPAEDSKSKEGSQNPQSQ
Chain of Estrogen receptor (Homo sapiens) (P03372 whole entry, looked up): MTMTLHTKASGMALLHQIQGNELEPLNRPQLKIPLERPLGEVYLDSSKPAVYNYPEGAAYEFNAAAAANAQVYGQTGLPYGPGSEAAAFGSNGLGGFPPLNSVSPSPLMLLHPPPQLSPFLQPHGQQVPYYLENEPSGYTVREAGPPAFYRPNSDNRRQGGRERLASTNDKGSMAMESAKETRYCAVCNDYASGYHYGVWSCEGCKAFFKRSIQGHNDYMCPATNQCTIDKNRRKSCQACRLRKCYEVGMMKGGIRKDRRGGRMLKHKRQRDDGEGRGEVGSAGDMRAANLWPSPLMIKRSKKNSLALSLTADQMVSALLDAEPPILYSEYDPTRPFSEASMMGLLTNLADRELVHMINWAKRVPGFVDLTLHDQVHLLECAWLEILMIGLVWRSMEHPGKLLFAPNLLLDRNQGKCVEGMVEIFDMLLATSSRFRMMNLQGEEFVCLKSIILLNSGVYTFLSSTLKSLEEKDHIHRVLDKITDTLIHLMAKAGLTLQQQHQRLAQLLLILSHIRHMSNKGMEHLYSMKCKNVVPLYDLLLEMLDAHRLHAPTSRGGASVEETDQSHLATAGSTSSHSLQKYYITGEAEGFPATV

With `COC(=O)c1ccc(C)cc1`, the Potency entry in experiment [1], in [2], in experiment [3], in [5], in [6] and in experiment [7] was “inactive” throughout. The Potency result in [8], in experiment [9], in experiment [10], in experiment [11], in [12] and in experiment [13] was “inactive” throughout. Moreover, in experiment [4], the compound was classed as inactive.
Turning to `Oc1c(Cl)ccc(Cl)c1Cl`, the Potency entry in [1], in experiment [2], in experiment [3], in [5], in experiment [6] and in experiment [7] was “inactive” throughout. Besides, the Potency result in [8], in [9], in experiment [11], in experiment [12] and in experiment [14] was “inactive” each time. Further, the outcome in [4] was inactive.
`Nc1cc([N+](=O)[O-])ccc1C(=O)O`: the Potency result in [1], in experiment [2], in experiment [5], in experiment [6], in experiment [7] and in experiment [8] was “inactive” each time. Further, the Potency entry in [15], in experiment [16], in [9], in experiment [10], in experiment [11] and in experiment [12] was “inactive” each time. In addition, the Potency entry in [17], in experiment [13] and in [14] was “inactive” throughout. In addition, the Potency in experiment [3] is 49.5 µM (active) and 27.3 µM (active). Besides, the compound was called inactive in experiment [4].
With `CCCCCCCCCCCCCO`, the Potency result in experiment [1], in [2], in experiment [3], in experiment [5], in experiment [6] and in [7] was “inactive” in each case. Besides, the Potency entry in experiment [8], in experiment [15], in [16], in [9], in [10] and in [11] was “inactive” each time. Further, the Potency entry in experiment [12] and in experiment [14] was “inactive” each time. The call in [4] was inactive.
Take `C1COCCN1`: the Potency result in [1], in experiment [2], in experiment [3], in [5], in experiment [6] and in [7] was “inactive” in each case. In addition, the Potency result in experiment [15], in experiment [16], in [9], in experiment [10], in [11] and in experiment [12] was “inactive” in each case. Also, the Potency result in experiment [17], in experiment [13] and in experiment [14] was “inactive” throughout. In [4], the compound was classed as inactive.
On to `O=C(O)CCCC(=O)O`, for which the Potency result in experiment [1], in experiment [2], in [3], in [5], in [6] and in experiment [7] was “inactive” each time. The Potency result in [8], in experiment [16], in [9], in experiment [10], in experiment [11] and in [12] was “inactive” in each case. Besides, the Potency entry in experiment [13] is “inactive”. The outcome in [4] was inactive. The Potency in experiment [15] is 30 µM (active) and inactive.
As for `CCCN1C=CN(C)C1`, the Potency entry in experiment [1], in experiment [2], in [3], in experiment [5], in experiment [6] and in [7] was “inactive” in each case. Moreover, the Potency entry in experiment [9], in experiment [10], in experiment [11], in experiment [12], in [17] and in [13] was “inactive” in each case. Besides, the Potency result in [14] was “inactive”. Besides, in experiment [4], the call was inactive.
Consider `CCCCCC=O`, for which the Potency result in experiment [1], in experiment [2], in experiment [3], in experiment [5], in [6] and in experiment [7] was “inactive” in each case. Besides, the Potency entry in experiment [9], in experiment [10], in experiment [11], in experiment [12], in experiment [17] and in [13] was “inactive” each time. In addition, the call in experiment [4] was inactive.
